Compounds with a hit are over-represented: about 7.4% of the library has one in this group of screens.
NPC1 prom act = qHTS Assay for NPC1 Promoter Activators | Huh7 NPC1 promoter luciferase reporter, 24 h | Potency, µM (titrated, usually from 9.22 µM), for the others: at the top dose activation, actives largely listed as activators | actives 2.4% (n = 320,000) | AID 485313, 2010; note: % of control where 0% means no effect; nearly all actives have a fitted effect of over 60% in size
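In 1536-well qHTS, Huh7 cells harboring an NPC1 promoter–luciferase construct received compound for 24 h; activation was quantified by luminescence following luciferase reagent addition.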
FLuc counter = qHTS profiling assay for firefly luciferase inhibitor/activator using purifed enzyme and Km concentrations of substrates (counterscreen for miR-21 project). Luciferin 4-monooxygenase (Photinus pyralis), P08659. purified FLuc, Km substrates, luminescence inhibition. Potency, µM (top dose mostly 57.5 µM), without a hit: at the highest dose activity change, negative = inhibition, most hits filed as inhibitors. actives 6.9% (n = 360,000);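 note: plate controls were vehicle for no effect and reference inhibitor for full effect; nearly all actives have a fitted effect of over 55% in size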
Target sequence (P08659 whole entry, looked up): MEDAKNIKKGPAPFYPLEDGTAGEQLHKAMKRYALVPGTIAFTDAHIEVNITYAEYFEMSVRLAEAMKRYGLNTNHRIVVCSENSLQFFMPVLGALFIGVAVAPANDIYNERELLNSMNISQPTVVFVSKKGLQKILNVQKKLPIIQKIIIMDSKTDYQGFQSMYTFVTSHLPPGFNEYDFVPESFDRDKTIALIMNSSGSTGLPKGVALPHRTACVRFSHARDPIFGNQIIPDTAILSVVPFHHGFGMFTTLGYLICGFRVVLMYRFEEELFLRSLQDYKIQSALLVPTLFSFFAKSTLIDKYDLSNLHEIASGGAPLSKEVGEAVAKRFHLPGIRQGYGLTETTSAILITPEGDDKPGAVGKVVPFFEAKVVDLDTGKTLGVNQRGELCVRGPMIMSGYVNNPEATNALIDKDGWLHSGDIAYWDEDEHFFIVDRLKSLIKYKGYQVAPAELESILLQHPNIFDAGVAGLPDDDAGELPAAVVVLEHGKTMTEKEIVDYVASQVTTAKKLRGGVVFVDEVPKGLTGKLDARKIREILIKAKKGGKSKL
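Biochemical qHTS of compounds, final roughly 60 µM downward over six points, against 10 nM purified firefly luciferase using Km concentrations of substrates (10 uM D-luciferin, 10 uM ATP) in Tris acetate pH 7.5 buffer; luminescence output.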
Rab9 promoter act = qHTS Assay for Rab9 Promoter Activators; Huh7 Rab9 promoter-luciferase reporter, luminescence, 24 h; Potency, µM (top dose mostly 9.22 µM), inactives show top-dose activation, negative = inhibition, actives largely listed as activators; actives 2.8% (n = 320,000); AID 485297, 2010; note: % of control where 0% means no effect; nearly all actives have a fitted effect of over 60% in size
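Quantitative HTS format; Huh7 Rab9-luciferase reporter cells (1500/well) receive compound 2 h post-plating, incubate 24 h at 37 °C, then get luciferase reagent for 10 min before luminescence reading.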
SMN2 splice up = qHTS Assay for Enhancers of SMN2 Splice Variant Expression; Potency, µM (titrated, usually from 46.1 µM), inactives show at the highest dose activity change, positive = activation, actives largely listed as activators; AID 1458, 2008; HEK293 SMN2-luciferase splicing reporter, luminescence, 30-36 h; actives 2.8% (n = 210,000); note: % of control where 0% means no effect; nearly all actives have a fitted effect of over 55% in size
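qHTS luciferase splicing reporter: luminescence rises when SMN2 exon 7 is included in transfected HEK293 cells. Compound exposure lasted 30-36 h at 37C, with 4.5 mM final sodium butyrate as control, followed by a ONE-Glo read.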
ELG1 genotox = qHTS screen for small molecules that induce genotoxicity in human embryonic kidney (HEK293T) cells expressing luciferase-tagged ELG1; actives 1.3% (n = 330,000); HEK293T ELG1-luciferase reporter, luminescence, 16 h; AID 504466, 2011; Potency, µM (titrated, usually from 46 µM), for the others: top-dose activity change, positive = activation, hits mostly activators; note: % of control where 0% means no effect; nearly all actives have a fitted effect of over 60% in size
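Step 1: seed 2,000 HEK293T ELG1-luciferase cells per well. Step 2: add compound or DMSO, incubate 16 hr at 37 °C. Step 3: ONE-Glo, 30 min at room temperature, read luminescence.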
An asterisk follows results filed as active; ? = inconclusive; nt = no result given; [ ] = another dose, or the depositor's remark. Calls come from the whole dose curve; as a rule, active = well fitted curve in the direction sought with a large enough effect; inconclusive = small, poorly fitted or top-dose-only effect, or another doubt; inactive = no such curve, though single readings can be large; an effect the other way counts as inactive or inconclusive. Potency is the fitted concentration of half-maximal effect.

SMILES | NPC1 prom act | FLuc counter | Rab9 promoter act | SMN2 splice up | ELG1 genotox
CCCOc1ccc(-c2csc3nc[nH]c(=O)c23)cc1 | 3.2µM* | ? | 1.6µM* | nt | ?
COC1=CCC2([N+](=O)[O-])CN(CCO)CC1([N+](=O)[O-])C2 (stereo unspecified) | -15% | -3% | -5% | nt | 3%
COc1ccc(NC(=O)CCOc2ccccc2)cc1 | 3.2µM* | 17µM* | 4.5µM* | ? | ?
Cc1cc(C)cc(OCC(=O)N(Cc2ccco2)Cc2ccccc2Cl)c1 | nt | -14% | nt | -20% | nt
COc1cccc(NC(=O)c2ccccc2-c2nc(-c3cccc(C)c3)no2)c1 | ? | 17µM* | 26% | -5% | 1%
O=C1C(C=NCCN2CCOCC2)=C(O)c2ccccc21 | -5% | 6µM* | 11% | ? | ?
O=C(c1cc2cc(Cl)ccc2o1)N1CCCCCC1 | ? | 2% | 4µM* | nt | 13%
COc1cc2c(cc1C(F)(F)F)N(C(=O)Nc1cc(F)cc(-c3cccnc3)c1)CC2 | nt | nt | nt | -18% | nt
O=C(CCN1C(=O)C2C3CCC(C3)C2C1=O)OCC(=O)c1ccc(Cl)cc1 (stereo unspecified) | 1% | ? | 0% | nt | 2%
O=C(NCCCN1CCN(c2ccccc2F)CC1)c1ccc2nc(CCc3ccccc3)oc2c1 | nt | -11% | nt | nt | nt
COc1ccc(C(=O)Nc2cccc3ccccc23)cc1 | ? | 19µM* | ? | nt | 13%
Cc1ccc(-c2nc(C=Nc3cccc(C)c3)c(O)o2)cc1 | 6% | ? | 1% | -18% | 12%
CNC(=O)CC1C(=O)N(c2ccc(OC)cc2)C(=S)N1NC(=O)c1cccc(F)c1 (stereo unspecified) | -5% | 5% | -2% | nt | 4%
Cc1ccc(C(=O)N/N=C\c2cccnc2)s1 | 24% | 6.7µM* | ? | nt | ?
COc1cc(/C=C2/C(=N)N3C(=NC2=O)SN=C3S(C)(=O)=O)ccc1OS(=O)(=O)c1ccc(C)cc1 | 0% | -19% | 0% | nt | -1%[9.26 µM]
CCOC(=O)c1sc(NC(=O)c2cncc(Br)c2)nc1C | -14% | 2.1µM* | 17% | 4.5µM* | 18µM*
S=C(c1ccc(-c2cc(Cl)ccc2Cl)o1)N1CCOCC1 | 1% | ? | -3% | -16% | 0%
CN(C)c1ccc(N=C/C=C2\N(C)c3ccccc3C2(C)C)cc1 | 22% | 15µM* | 15% | -19% | 5%
CCC1CCCCN1C(=O)CSc1nnc(-c2ccc(Cl)cc2)o1 (stereo unspecified) | 1% | -15% | 1% | -45% | -5%
O=C(N/N=C/c1cccc(O)c1)c1ccc(COc2cccc3cccnc23)cc1 | -14% | 17µM* | 2% | 12% | 15%
CSc1ccccc1NC(=O)Nc1cccc(Cl)c1C | -2% | -2% | 1% | -46% | 19%
Cc1cc(C)cc(-n2cccc2/C=C2/C(=N)N3C(=NC2=O)SN=C3S(C)(=O)=O)c1 | -6% | 13µM* | 3% | -20% | -3%
CC1CCc2c(C(=O)NCc3cccnc3)csc2C1 (stereo unspecified) | -1% | -9% | 1% | -17% | 1%
COc1ccccc1C1=NOC(COC(=O)c2ccc(Br)cc2)C1 (stereo unspecified) | -3% | ? | 3% | -6% | -1%
O=C(Nc1ncc(Cc2ccccc2)s1)C1COc2ccccc2O1 (stereo unspecified) | 1.6µM* | 3µM* | 2.8µM* | 10µM* | 12%
SMILES | NPC1 prom act | FLuc counter | Rab9 promoter act | SMN2 splice up | ELG1 genotox
C#CCCOC(=O)N1C2=NC(C(=O)OC)=C(C(=O)OC)[C@@H]3N(CC#CC)c4ccccc4[C@]23C[C@H]1C(=O)OC | nt | nt | nt | -9%[9.22 µM] | nt
Cc1cccc(C(=O)Nc2nnc(SCC(=O)NC3CC3)s2)c1 | ? | 19µM* | ? | nt | ?
O=C1CCN(CCc2ccccc2)CCN1[C@H](CSc1ccc(Br)cc1)c1ccccc1 | 14% | ? | -1% | nt | -3%
Fc1ccccc1Nc1n[nH]c(=S)s1 | 14% | ? | ? | 13µM* | ?
Cc1cc(=O)oc(C)c1C(=O)OCC(=O)c1ccccc1 | 10% | ? | 7% | -8% | 2%
CC(=O)Nc1ccc(N=C(C2=C(O)c3ccccc3C2=O)c2ccccc2)cc1 | 25% | ? | ? | 30% | -13%
Cc1nc(NS(=O)(=O)c2ccccc2)sc1C(=O)NNS(=O)(=O)c1ccccc1 | -4% | -10% | 1% | nt | 0%
COc1ccc(CCNS(=O)(=O)c2cnc(Cl)c(Br)c2)cc1OC | -8% | -3% | -2% | nt | -1%
COc1ccc(-c2csc(NC(=O)C3CCCO3)n2)cc1 (stereo unspecified) | ? | 21µM* | 4µM* | 3% | ?
CCNc1nnc(-c2ccc(C)cc2)o1 | 3.5µM* | 15µM* | 4µM* | 24% | ?
CCSc1nnc(NC(=O)c2cccnc2Cl)s1 | 18% | ? | 11% | 18µM* | ?
COc1ccccc1CNC(=O)CCCn1c(=O)c2ccccc2n(Cc2ccc(C)cc2)c1=O | nt | -3% | nt | -5% | nt
C/C(=N\NC(=O)c1ccccc1)c1cccc(Br)c1 | ? | 13µM* | 2.5µM* | ? | ?
CCOC(=O)c1nc2sc3c(c2c(=O)[nH]1)CCCC3 | 1% | 19µM* | -1% | 3% | -6%
O=C(NCC1CC1)Nc1ccc(Cl)cc1 | ? | 17µM* | ? | nt | ?
O=[N+]([O-])c1ccc2nc(/C=C/c3ccc(Cl)cc3)[nH]c2c1 | ? | 5.4µM* | ? | 21% | -1%
O=C(CCC1N=C2c3ccccc3N=C(SCc3ccccc3F)N2C1=O)NC1CCCCC1 (stereo unspecified) | nt | 0% | nt | nt | nt
CCN(CC)S(=O)(=O)c1cccc(NN=c2c(=O)c3ccccc3c2=O)c1 | 6% | -19% | 1% | nt | 7%
COc1ccc(C(=O)CNc2ccccc2CO)cc1 | 10% | 17µM* | -3% | ? | ?
CC1(COc2ccc(CC3SC(=O)NC3=O)cc2)CCCCC1 (stereo unspecified) | nt | nt | nt | 5% | nt
O=C(Nc1ccccc1C(=O)OCc1cc(=O)n2c3c(sc2n1)CCCC3)c1cccc(Cl)c1 | nt | -2% | nt | nt | nt
O=C(N/N=C/c1ccccn1)c1ccccc1 | ? | 11µM* | 3.5µM* | 11µM* | ?
S=C1NC2CCCCC2N1 (stereo unspecified) | -4% | -1% | 8% | -1% | 1%
CCc1cc2c(=O)c(-c3ccc4c(c3)OCCO4)coc2c(CN2CCCCC2C)c1O (stereo unspecified) | 7% | 6.7µM* | 21% | nt | 12%
COc1cccc(/C=N/Nc2ncnc3c2[nH]c2ccc(C)cc23)c1OC | 17% | 1.5µM* | 24% | nt | 8%
c1ccc(-c2ccccn2)nc1 | -3%[46.1 µM] | 3% | -4%[46.1 µM] | -9% | -1%
CC(=O)N1c2ccc(S(=O)(=O)N3CCC(C(=O)NC(C)c4ccccc4)CC3)cc2CC1C (stereo unspecified) | 2% | -2% | -3% | nt | 0%
O=C(Cc1n[nH]c(=O)c2ccccc12)OCC(=O)c1ccc2c(c1)OCCO2 | -8% | 13µM* | -10% | -19% | ?
CCC(=O)Oc1ccc(C(=O)Nc2cccc(C(=O)NCC(C)C)c2)cc1 | -4% | 13µM* | -9% | nt | -1%
CC(C)c1ccc(S(=O)(=O)c2nnn3c2nc(N2CCCC2)c2sccc23)cc1 | nt | 0% | nt | nt | nt

Screens deposited in PubChem BioAssay by National Center for Advancing Translational Sciences (NCATS).
